Laboratory results published in the OligoGym collection.

Target: CYTH1
Test: pooled miR-30 sensor sort-seq; sequence = guide strand
Conditions: shRNA
Further: reference of the scale not given here.

Sequence | sensor-assay potency score (higher = more potent)
TTGGTCTTTATTGTCGGGGATA | -1.5
TTCTGCTATCTCATCCTTCAGC | -0.329
TCGTTCTCTATTAAGAACTGGA | -0.271
TACTTCTGCTATCTCATCCTTC | 0.117
AACTTGGTCTTTATTGTCGGGG | -0.623
TGCACTGACAATATCGCTGGGC | 0.0607

Target: CYTH4
Test: as above
Conditions: shRNA

Sequence | sensor-assay potency score (higher = more potent)
TGTAACTCTTCCGTCTCCCCGC | -0.31
TTGAGGTTGGCGAACTCGTGGC | -0.377
TGATCCTCTGTAACTCTTCCGT | -0.462
TCCATGTTGAACTTCTTGCGCC | -1.08
AAGGACAACACGTAGCAGGTGT | 0.877
TTTCGGTGCCACTTGATCCTCT | -0.308
TTGGATATAGCACCCATCCTGC | -0.488
TTGAGCAGCCAACCCTCCCGGT | -1.04
TAGCAGGTGTCTGTGGACTGGA | -0.452
TTCATGGACACAAAGCGCTCGA | -0.11
TTGTCGGTCAGGATGAACCAGC | -0.768

Target: CYorf15A
Test: as above
Conditions: shRNA

Sequence | sensor-assay potency score (higher = more potent)
AAGACTTTTTCTTTGTTCCTGT | 0.524
TACAACATGGAGTTGCTGCTTT | 0.408
TATCTTTTCCATTATTTGCTTT | -0.915
TTGCATTGTAAAGCTTGCTGAC | -0.311
TCTGCTTTCTCTCTTAACCCAC | -0.243
TTCTTTGTTATAAAGTCACGGC | -0.192
TTGGAGTTGATTATTAACTAAA | -1.56
ATTTACAACATGGAGTTGCTGC | -0.262
TTATTTGCTTTACAAAGTCTAG | -0.983
TTGCTTTACAAAGTCTAGTAGG | -0.465
TTGTGCATTTACAACATGGAGT | -0.696
TAAAGCTTGCTGACCAGACGGA | 0.11

Target: DAGLA
Test: as above
Conditions: shRNA

Sequence | sensor-assay potency score (higher = more potent)
TTTCTTCTTGTCATGGTCCACC | -0.657
TTTTCTAAACTCTAAGAGCCAC | -0.539
TATAGTTAGGTCGCTGGGGTGG | -0.742
TTGAGGTCGAGGTACTTGGTGT | -0.552
ATTCTTGGCAGTGAGGTCGTTG | -0.825
TAGAGGTCTTGGAAGGAGCTGC | 0.223
TTGTTTTCTAAACTCTAAGAGC | -0.925
TTAAGTACAAAAAAAGTCTGGG | 0.278
TTTGTAGCGGAGCATCTCTTGT | -1.44
TATACAATATACAGAAACCTTT | -0.353
TAGAAGTCCGGATCTTGTCAGC | -0.641
